# High-throughput results: PubChem BioAssay, several laboratories
# sEH act – soluble epoxide hydrolase activators, primary screen, biochemical, human sEH; purified human sEH enzymatic activity, activator screen; activation, % at 2 µM; Bifunctional epoxide hydrolase 2 (Homo sapiens), P34913; hit rate 0.04% among 91,000; in the data active = activation above about 37%
# CYP2C9 activ – human CYP2C9 activators, primary screen, biochemical, luminescence; recombinant CYP2C9, luciferin-H conversion; hits give high values; factor 1 = untreated enzyme, 0 = blocked; activation factor at 5 µM; hit rate 1.4% among 96,000;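 active = activation factor of 2 or more for CYP2C9 at a 5 µM dose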;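 also: 0 = sulfaphenazole-blocked wells and 1 = vehicle-only wells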
# sEH inh – soluble epoxide hydrolase inhibitors, primary screen, biochemical, human sEH. Bifunctional epoxide hydrolase 2 (Homo sapiens), P34913. recombinant human sEH enzymatic activity assay. inhibition, % at 2 µM. hit rate 0.34% among 91,000; in the data active = inhibition above about 80%
# CYP2C19 inh – blockers of cytochrome P450 2C19 activity – biochemical, luminescence, ADME assay, primary screen. CYP2C19 Supersomes, luciferin-H EGE luminescence, 30 min. inhibition, % at 5 µM. hit rate 21% among 96,000. AID 778, 2007;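 active = CYP2C19 inhibition above a set limit at 5 µM in the primary screen, cut at about 50% in these data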;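 also: plate controls were negative control wells for no effect and 2.5 mM tranylcypromine positive control for full effect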
# Target sequence (P33261 whole entry, looked up): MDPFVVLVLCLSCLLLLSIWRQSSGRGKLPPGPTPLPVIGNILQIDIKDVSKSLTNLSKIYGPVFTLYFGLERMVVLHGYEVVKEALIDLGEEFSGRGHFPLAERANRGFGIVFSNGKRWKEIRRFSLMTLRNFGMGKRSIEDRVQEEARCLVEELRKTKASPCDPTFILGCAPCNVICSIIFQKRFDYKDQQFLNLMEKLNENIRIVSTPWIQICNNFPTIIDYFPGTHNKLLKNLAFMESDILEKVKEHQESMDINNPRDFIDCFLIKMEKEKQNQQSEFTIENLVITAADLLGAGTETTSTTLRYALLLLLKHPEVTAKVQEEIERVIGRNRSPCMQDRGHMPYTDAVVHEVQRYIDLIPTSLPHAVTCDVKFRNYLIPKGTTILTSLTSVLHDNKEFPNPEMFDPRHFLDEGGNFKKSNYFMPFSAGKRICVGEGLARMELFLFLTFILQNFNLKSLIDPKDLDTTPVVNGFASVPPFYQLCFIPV
# CYP2C19 act – human CYP2C19 activators, primary screen, biochemical, luminescence | Cytochrome P450 2C19 (Homo sapiens), P33261 | recombinant CYP2C19, luciferin-H EGE luminescence; hits give high values; 0 = fully inhibited enzyme, 1 = untreated enzyme | activation factor at 5 µM | 96,000 tested, under 10 active;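 active = activation factor of at least 2 at 5 µM in the primary screen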;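 also: 0 = wells with 2.5 mM tranylcypromine and 1 = vehicle-only wells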
# CYP2C9 inh – blockers of cytochrome P450 2C9 activity – biochemical, luminescence, ADME assay, primary screen. inhibition, % at 5 µM. CYP2C9 Supersomes, luciferin-H conversion. AID 777, 2007. hit rate 20% among 96,000. P11712;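 active = blocking of liver enzyme CYP2C9 beyond about 50% at 5 µM, limit read from the data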
# * marks the source's active call; other numbers are inactive results; / = no result shown. An excerpt weighted towards active compounds, which were near 27% of everything screened.
SMILES,sEH act,CYP2C9 activ,sEH inh,CYP2C19 inh,CYP2C19 act,CYP2C9 inh
Cc1nn(-c2ccccc2)c2sc(C(=O)N3CCCCC3)cc12,/,0.8,/,22,0.8,18
CCOc1cc(CN2CCSCC2)ccc1O,/,1.2,/,0,1,-17
O=C(CSc1nccn1-c1ccccc1)N1CCc2ccccc21,8,0.9,-6,96*,0,15
C=CCNC(=O)c1ccc2c(c1)nnn2C,4,1,-4,4,1,0
COc1ccc2[nH]c(=O)c(CN(CCCN(C)C)C(=O)Nc3ccc(F)cc3)cc2c1,-9,1.1,8,16,0.8,-5
COc1ccc(OC)c(N2C(=O)CC(Cc3ccc(C)cc3)C2=O)c1 (centres undefined),2,/,2,/,/,/
CCOc1cc(N2CCOCC2)c(OCC)cc1NC(=O)COC(=O)CCc1c[nH]c2ccccc12,14,0.9,-13,4,1,6
Cc1ccc(-c2nn3c(C)nnc3c3ccccc23)cc1S(=O)(=O)NCc1ccccc1,1,0.5,2,28,0.7,46
C=CCSc1nnc(NC(=O)c2cccc(S(=O)(=O)N3CCOCC3)c2)s1,-18,0.9,16,-12,1.1,9
CC#CCCCC(=O)Nc1cccc(C(=O)O)c1,2,1,0,39,0.6,-4
Cc1ccc(CNC(=O)CCS(=O)(=O)c2cc(Br)cc3c2N(C(=O)C2CC2)CC3)o1,/,0.1,/,48,0.5,89*
O=C(CN1CCCCC1)N1CCCc2c1c(=O)oc1ccc(OCc3ccccc3)cc21,-5,/,4,/,/,/
Cc1nn(-c2ccccc2)c2sc(C(=O)NC3CCCCC3)cc12,8,0.3,-9,23,0.8,70*
O=S(=O)(NCC1CCCO1)c1ccc(S(=O)(=O)N2CCCC2)cc1 (centres undefined),-3,0.9,3,4,1,10
CCOC(=O)c1ccccc1NC(=O)CN(c1cccc(OC)c1)S(C)(=O)=O,/,0.1,/,99*,0,95*
O=C(Nc1ccc(Br)cc1)C1CC=CCC1C(=O)OCC1CCCO1 (centres undefined),-35,0.9,33,51*,0.5,10
Cn1c(=O)c2c(nc(SCC(=O)N(C3CCCCC3)C3CCCCC3)n2C)n(C)c1=O,-12,/,12,/,/,/
CCOc1cc(/C=C2/SC(=Nc3ccccc3)N(Cc3cccnc3)C2=O)ccc1OCC#N,9,1,-7,13,0.9,-1
c1cncc(-c2nc(NCc3ccco3)c3ccccc3n2)c1,-9,0.4,7,24,0.8,62*
COc1ccc(OCCCSc2ncccn2)cc1,13,0.8,-13,64*,0.4,22
COCCOC(=O)C1=C(C)N=C2SCCC(=O)N2C1c1ccc(OC(=O)c2ccco2)cc1 (centres undefined),2,0.3,2,73*,0.3,73*
CCOc1ccc(S(=O)(=O)N(CC(=O)N2CCc3ccccc32)Cc2ccco2)cc1,/,0.5,/,92*,0.1,52*
CC1(C(=O)Nc2nccs2)Cc2ccccc2C(=O)O1 (centres undefined),1,1,-7,-2,1,-1
Cc1ccccc1Nc1c(N)c(=O)oc2ccccc12,22,0.4,-25,96*,0,65*
N#Cc1c(N2CCCCC2)nc(N2CCCCC2)c2c1CCN(Cc1ccccc1)C2,-28,0,28,68*,0.3,96*
SMILES,sEH act,CYP2C9 activ,sEH inh,CYP2C19 inh,CYP2C19 act,CYP2C9 inh
COc1cc(C(=O)Oc2c(CN3CCOCC3)cc(Cl)c3cccnc23)cc(OC)c1OC,/,0.6,/,66*,0.3,37
CCC(C)OC(=O)c1[nH]c2c(c1C)C(=O)CC(c1ccc(N(C)C)cc1)C2 (centres undefined),/,0.5,/,68*,0.3,53*
CC(=O)NCCn1c(SCc2ccccc2C)nc2ccccc2c1=O,4,0,-3,79*,0.2,98*
COc1ccc(C(=O)n2nc(C)cc2Nc2ccccc2)cc1,2,0.2,-7,2,1,75*
O=c1cc(CSc2nnnn2-c2ccccc2)nc2scc(-c3ccccc3)n12,-13,0.6,12,38,0.6,45
CCOc1cccc(NC(=O)C2CC(=O)N(C)C(=Nc3cccc(F)c3)S2)c1 (centres undefined),-10,0.3,8,51*,0.5,75*
Cc1nc2sccn2c1P(c1c(C)nc2sccn12)c1c(C)nc2sccn12,/,0.4,/,72*,0.3,63*
CCn1c(=O)c([N+](=O)[O-])c(NCCc2ccccc2)c2ccccc21,3,1.1,0,32,0.7,-10
C=CCN1C(=O)CSc2ccc(C(=O)NCCC3=CCCCC3)cc21,-89,0.5,89*,26,0.7,52*
CC(C)(C)c1[nH]nc2c1C(c1ccoc1)C(C#N)=C(N)O2 (centres undefined),-4,0.9,7,39,0.6,11
Cc1nc2c(c(=O)n1CCC1=CCCCC1)c1nc3ccccc3nc1n2/N=C/c1ccco1,3,0.3,-4,35,0.7,71*
CN(C)c1ccc(NC(=O)c2ccc(COc3cccc(Cl)c3)o2)cc1,-30,0.3,30,31,0.7,71*
Cc1ccc(CNC(=O)c2ccc(C#CC(C)(C)O)s2)cc1,-48,0.8,48,5,1,22
CNC(=O)c1cc2cc(OC)ccc2n1CCN(Cc1ccccc1)Cc1ccccc1,4,0.3,-5,92*,0.1,67*
CC1Cc2cc(-c3csc(NC(=O)Cc4ccccc4)n3)ccc2N1S(C)(=O)=O (centres undefined),12,0.4,-12,25,0.7,58*
CCOC(=O)c1c(C)nn(Cc2cccc(Cl)c2)c1N,2,0.1,-2,24,0.8,90*
Cn1nnc(NC(=O)COc2ccc(C3CCCCC3)cc2)n1,-6,0.5,10,39,0.6,53*
COc1ccccc1OCCCn1c(=O)sc2ccccc21,6,0.3,-2,100*,0,74*
Cc1ccc(NC(=O)CSCC(=O)Nc2ncc3c(n2)CC(c2ccco2)CC3=O)cc1 (centres undefined),-14,0.4,12,25,0.8,62*
N#CCN1CCN(CC(=O)Nc2ccc(OCc3ccccc3)cc2)CC1,-4,0.6,7,22,0.8,44
O=C(Nn1c(=O)[nH]c2ccccc2c1=O)c1ccco1,4,0.9,-2,-14,1.1,11
